Among the data in the antibiotic and cytotoxicity screens of Wong et al. (2023) are cytotoxicity call values, retold here.

In all, about 39,000 compounds went through this assay and about 3,300 (8.5%) were called active. Many of the other results were omitted from the sample, so actives are more common in it than they were.

This assay deals with HepG2. Put plainly: cytotoxicity call (relative viability < 0.9). Conditions: 10 µM.
As to `C[C@H](CO)N1C[C@H](C)[C@H](CN(C)Cc2ccc(C(=O)Nc3ccccc3N)cc2)Oc2ccc(NC(=O)Nc3ccc4c(c3)OCO4)cc2C1=O`, the cytotoxicity call was “inactive”.

As for `C[C@H](CO)N1C[C@H](C)[C@H](CN(C)S(C)(=O)=O)Oc2ccc(NC(=O)CCCCCC(=O)Nc3ccccc3N)cc2CC1=O`, the cytotoxicity call is “inactive”. The same measure for `CCCCc1oc2ccc(NS(C)(=O)=O)cc2c1C(=O)c1ccc(OCCCN(CCCC)CCCC)cc1.Cl`: “active”; for `O=C(C[C@@H]1CC[C@H]2[C@@H](COC[C@@H](O)CN2S(=O)(=O)c2cccc(F)c2)O1)NCc1ccncn1`: “inactive”.

As for `O=C(Nc1ccc(C(F)(F)F)cc1)Nc1ccc2c(c1)[C@H]1C[C@H](CC(=O)N3CCc4ccccc4C3)O[C@@H](CO)[C@H]1O2`, the cytotoxicity call is “inactive”. Take `C[C@@H]1CCCCO[C@@H](CN(C)C(=O)Nc2cccc3ccccc23)[C@H](C)CN([C@H](C)CO)C(=O)c2cc(NS(C)(=O)=O)ccc2O1`: the cytotoxicity call was “inactive”.

In the case of `CCNC(=O)N1CCCC[C@@H]1CO`, the cytotoxicity call is “inactive”. Turning to `C[C@@H]1CCCCO[C@@H](CN(C)Cc2ccc(C(F)(F)F)cc2)[C@@H](C)CN([C@H](C)CO)C(=O)c2cc(NC(=O)Nc3ccc(C(F)(F)F)cc3)ccc2O1`, the cytotoxicity call was “inactive”.

For the compound `COc1ccc(CN(C)C[C@H]2OCCCC[C@@H](C)Oc3ccc(NC(=O)Nc4ccc5c(c4)OCO5)cc3C(=O)N([C@@H](C)CO)C[C@@H]2C)cc1`, the cytotoxicity call was “inactive”. The same measure for `Cn1nc(C(=O)O)c2ccccc2c1=O`: “inactive”; for `CN1CCN(C(=O)c2nn(C)c3c2CCN(S(C)(=O)=O)C3)CC1`: “inactive”. The same measure for `O=C(O)CNC(=O)C1CCC1`: “inactive”; for `C[C@@H]1CN([C@@H](C)CO)C(=O)c2cc(N(C)C)ccc2O[C@@H](C)CCCCO[C@@H]1CN(C)C(=O)Nc1ccc(C(F)(F)F)cc1`: “active”. The same measure for `CCN(CC)CCNc1nc(=O)[nH]nc1C`: “inactive”. For `CCS(=O)(=O)NCC[C@@H]1CC[C@H](NC(=O)Cc2ccccn2)[C@@H](CO)O1`, the cytotoxicity call is “inactive”. `C[C@@H]1CCCCO[C@@H](CN(C)CC2CCCCC2)[C@@H](C)CN([C@@H](C)CO)C(=O)c2cc(NS(=O)(=O)c3ccc(F)cc3)ccc2O1`: the cytotoxicity call was “inactive”. The same measure for `COc1ccc(CNC(=O)c2cc3c(c(-c4cccc(-c5cccc(C#N)c5)c4)n2)[C@@H](CCO)N([S@](=O)C(C)(C)C)C3)cc1`: “inactive”. As for `Cc1cn(-c2cc(NC(=O)c3ccc(C)c(Nc4nccc(-c5cnccn5)n4)c3)cc(C(F)(F)F)c2)cn1`, the cytotoxicity call was “inactive”. Consider `C[C@H](CO)N1C[C@H](C)[C@@H](CN(C)S(=O)(=O)c2ccc(Cl)cc2)OCCCC[C@H](C)Oc2ccc(NS(=O)(=O)c3ccc(Cl)cc3)cc2C1=O`, for which the cytotoxicity call was “inactive”. With `COc1ccc(NC(=O)Nc2ccc3c(c2)C(=O)N([C@@H](C)CO)C[C@@H](C)[C@@H](CN(C)Cc2ccc(Cl)c(Cl)c2)OCCCC[C@H](C)O3)cc1`, the cytotoxicity call is “inactive”. As to `C[C@H]1CN([C@@H](C)CO)C(=O)c2c(c3ccccc3n2C)-c2ccccc2CO[C@@H]1CN(C)Cc1ccc2c(c1)OCCN2C`, the cytotoxicity call is “active”. As to `O=C(CCN1CCNCC1)N1CCCCC1`, the cytotoxicity call was “inactive”.

In the case of `C[C@@H]1CN([C@@H](C)CO)C(=O)c2cccc(NC(=O)C3CCCCC3)c2O[C@H]1CN(C)Cc1ccc(Cl)c(Cl)c1`, the cytotoxicity call was “inactive”. Turning to `COc1ccc(NC(=O)N(C)C[C@H]2OCCCC[C@@H](C)Oc3ccc(NS(=O)(=O)c4ccccc4)cc3C(=O)N([C@@H](C)CO)C[C@H]2C)cc1`, the cytotoxicity call is “inactive”. Turning to `C[C@@H]1CCCCO[C@H](CN(C)Cc2ccc(C(F)(F)F)cc2)[C@@H](C)CN([C@H](C)CO)C(=O)c2cc(NC(=O)CCC(F)(F)F)ccc2O1`, the cytotoxicity call was “inactive”. Then `O=C1c2ccccc2C(=O)C1c1ccc(Cl)cc1`, with “inactive”.

On to `O=C(C[C@@H]1CC[C@@H]2[C@H](COC[C@H](O)CN2S(=O)(=O)c2ccc(Cl)cc2)O1)N[C@@H]1CCN(Cc2ccccc2)C1`, for which the cytotoxicity call was “active”.

As to `COc1ccc(-c2cc(=O)c3c(O)cc(O[C@@H]4O[C@H](CO[C@@H]5O[C@@H](C)[C@H](O)[C@@H](O)[C@H]5O)[C@@H](O)[C@H](O)[C@H]4O)cc3o2)cc1O`, the cytotoxicity call was “inactive”.

As to `Cc1ccc(S(=O)(=O)N(C)C[C@@H]2Oc3ccc(NS(=O)(=O)c4c(C)noc4C)cc3CC(=O)N([C@@H](C)CO)C[C@H]2C)cc1`, the cytotoxicity call is “inactive”. Take `C[C@H](CO)N1C[C@H](C)[C@H](CN(C)Cc2ccc(Cl)c(Cl)c2)Oc2c(NC(=O)Nc3ccc4c(c3)OCO4)cccc2C1=O`: the cytotoxicity call was “inactive”.

As for `C[C@H](CO)N1C[C@H](C)[C@@H](CN(C)S(C)(=O)=O)OCCCC[C@H](C)Oc2ccc(NS(C)(=O)=O)cc2C1=O`, the cytotoxicity call was “inactive”. The same measure for `C[C@@H]1CN([C@@H](C)CO)C(=O)c2cccc(NC(=O)Nc3ccc4c(c3)OCO4)c2O[C@@H]1CN(C)Cc1ccc(Oc2ccccc2)cc1`: “inactive”. Take `C[C@@H]1CN([C@H](C)CO)C(=O)Cc2cc(NC(=O)Nc3cccc4ccccc34)ccc2O[C@@H]1CN(C)Cc1ccc(C(F)(F)F)cc1`: the cytotoxicity call was “active”. Then `COc1ccc(S(=O)(=O)N(C)C[C@H]2OCCCC[C@H](C)Oc3ccc(NC(=O)c4ccccc4)cc3C(=O)N([C@H](C)CO)C[C@H]2C)cc1`, with “inactive”; and `COc1cc(-c2coc3cc(OCc4ccccc4)c(OC)c(O)c3c2=O)cc(OCc2ccccc2)c1OC`, with “inactive”; and `Cc1noc(C)c1NC(=O)Nc1ccc2c(c1)C(=O)N([C@H](C)CO)C[C@@H](C)[C@H](CN(C)Cc1ccccc1)OCCCC[C@@H](C)O2`, with “inactive”. The same measure for `C[C@H]1CN([C@@H](C)CO)C(=O)c2cccc(NC(=O)c3cnccn3)c2O[C@@H]1CN(C)Cc1ccc(C(=O)O)cc1`: “inactive”; for `COc1ccc([Si](C)(C)[C@H]2[C@H](CCO)O[C@@]3(C(=O)N(Cc4ccc(N5CCCCC5=O)cc4)c4ccccc43)[C@@H]2C)cc1`: “inactive”. Consider `C[C@@H]1CCCCO[C@H](CN(C)S(=O)(=O)c2ccc(F)cc2)[C@@H](C)CN([C@H](C)CO)C(=O)c2cc(NC(=O)c3ccccc3)ccc2O1`, for which the cytotoxicity call is “inactive”. The same measure for `C[C@@H]1CN([C@@H](C)CO)C(=O)c2cc(NC(=O)CCC(F)(F)F)ccc2O[C@@H](C)CCCCO[C@H]1CN(C)Cc1ccc(C(=O)O)cc1`: “inactive”; for `O=C1CN(S(=O)(=O)Cc2ccccc2)C[C@H]2[C@H](c3ccc(C#Cc4ccc(F)cc4)cc3)[C@H](CO)N12`: “inactive”.
